Sampled rows, rich in hits. Any-hit rate of the full collection: about 21%.
Pf growth 96h = P. falciparum growth inhibition at 96 hours; P. falciparum luciferase reporter growth, 96 h; Potency, µM (series often up to 28.7 µM), usual class: inhibitors; 6.9% of 320,000 active
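Delayed-death screen, second-generation endpoint: infected erythrocytes, 2% hematocrit, 0.05% parasitemia final; 96 hours at 37 C, 5% CO2; luciferase detection reagent; luminescence decrease equals reduced growth.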
CHX counter = counter-screen hit for Shiga toxin inhibitors, cycloheximide | max response, % | AID 2314 | 12% of 300,000 active | cell reporter, cycloheximide protein synthesis inhibition counterscreen; in the data active means max response mostly above about 13%, no sharp cut-off; inactive means mostly below about 14%; further: read at 38.3 µM for the half of the compounds with a filed dose
Pf growth 48h = P. falciparum growth inhibition at 48 hours (one generation); 5.9% of 310,000 active; Potency, µM (series often up to 28.7 µM), usual class: inhibitors; P. falciparum luciferase growth in erythrocytes, 48 h
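A one-generation exposure of luciferase-tagged malaria parasites in RPMI 1640/Albumax erythrocyte culture, 37 C and 5% CO2. Inhibition is inferred from decreased luminescence after adding detection reagent.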
NS1 function inh = influenza NS1 inhibition; Potency, µM (doses to about 46.1 µM); 0.4% of 270,000 active; AID 2326; calls by dose curve; further: actives are rising curves; nearly all actives have a fitted effect of over 50% in size
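OD600 was taken as the measure of yeast growth restored by compound in an NS1-expressing S. cerevisiae strain. Cells had been washed out of glucose medium and diluted 1:100 into galactose -URA medium, pH 6.0.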
Shiga inhibitor = inhibitors of Shiga toxin in Vero cells | Vero cells, Shiga toxin protein synthesis inhibition reporter | inhibition, % at 38.7 µM | 9.2% of 290,000 active | AID 2315; in the data active means inhibition mostly above about 28%, no sharp cut-off; inactive means mostly below about 43%
Numbers stand for hits; 0 = inactive; ? = inconclusive; - = not tested or not shown; ! = not active in a repeat; [ ] = remark or other dose. Unless noted, the call rests on the fitted dose curve; in most records, active means well fitted inhibition curve with a large enough effect; inconclusive means small, poorly fitted or top-dose-only effect, or another doubt; inactive means no such curve, though single readings can be large or run the other way.

SMILES | Pf growth 96h | CHX counter | Pf growth 48h | NS1 function inh | Shiga inhibitor
O=C(c1ccc(CNS(=O)(=O)c2ccc(Br)cc2)cc1)N1CCCCCC1 | 0 | 0 | 0 | 0 | 0
CCOc1ccc2nc(N3CCCC(C(=O)NC4CCCC4)C3)sc2c1 (centres undefined) | ? | 32.8 | 0 | 0 | 20.3
CCN(CC)CCC(c1ccc(N(C)C)cc1)c1c(OC)cc(OC)c2c1OC(=O)CC2c1ccc(N(C)C)cc1 (centres undefined) | - | 0 | - | - | 0
Cc1ccc(N(CC(=O)NCCSCc2ccco2)S(=O)(=O)c2ccc(C)cc2)cc1 | 6.6µM | 0 | ? | 0 | 0
CCN(c1ccccc1)S(=O)(=O)c1cc(C(=O)Nc2ccc(Br)cc2)ccc1F | ? | 14 | ? | 0 | 65
COc1ccc(N=Cc2c(O)[nH]c3ccccc23)cc1 | 0 | 37 | 0 | 0 | 40
O=c1c(O[C@H]2O[C@@H](CO)[C@H](O)[C@@H](O)[C@@H]2O)c(-c2ccc(O)cc2)oc2cc(O)cc(O)c12 | 0 | - | 0 | - | -
O=C(O)C/C(=C\c1ccc2c(c1)OCO2)c1nc2ccccc2s1 | 0 | 32 | 0 | 0 | 69
CN(C(=O)COC(=O)/C=C/c1ccc(S(=O)(=O)N2CCc3ccccc32)cc1)C1CCS(=O)(=O)C1 (centres undefined) | ? | 0 | 0 | 0 | 0
Cc1cccc(N(CC(=O)NCCSCc2ccco2)S(=O)(=O)c2ccccc2)c1 | ? | 0 | ? | 0 | 0
CCc1ccc(CNC(=O)C2CCN(S(=O)(=O)N3CC(C)CC(C)C3)CC2)cc1 (centres undefined) | 0 | 0 | 0 | 0 | 0
CCC1=C(OC(=O)N(CC)CC)N2C(=O)OC(=NCC(=O)OC)[C@]2(C)[C@H]2C1=CC[C@H]1C(=O)N(CC(=O)OC)C(=O)[C@H]12 | 0 | 0 | 0 | 0 | 0
CC(COc1ccc(C(C)C)cc1)NC(=O)c1ccc(Br)o1 (centres undefined) | ? | 0 | 0 | 0 | 0
O=C1C(C=NCCCN2CCCC2=O)=C(O)c2ccccc21 | 13µM | 40 | 0 | 0 | 102
O=C(/C=C/c1ccccc1)NC(=S)NNS(=O)(=O)c1ccccc1 | 0 | 0 | 0 | 0 | 0
O=C(Nc1nc(-c2cccs2)cs1)c1ccc(Cl)s1 | ? | 42 | 0 | 0 | 39
O=C(CSc1nc2ccc(Nc3nc(N4CCCC4)nc(N4CCCC4)n3)cc2s1)NCc1ccco1 | ? | 0 | 11.7µM | 0 | 0
Cc1cc(Oc2cnn(C(C)(C)C)c(=O)c2Cl)cc(C(C)C)c1 | 8.3µM | 0 | 12µM | ? | 0
O=C(O)c1ccccc1C(=O)NNc1ccc(F)cc1 | 0 | 0 | 0 | 0 | 0
Cc1ccc(S(=O)(=O)N(Cc2ccc(Cl)cc2)c2ccccc2C(=O)NCc2ccco2)cc1 | 0 | 33 | 6.6µM | 0 | 44
O=C(N/N=C/c1cnc(N2CCCCC2)s1)c1ccc(C(F)(F)F)cc1 | ? | 0 | 3.29µM | 0 | 0
O=C(NCc1ccccn1)c1ccc(NS(=O)(=O)c2ccccc2)cc1 | 0 | 0 | 0 | 0 | 0
CC(/C=N/NC(=O)c1cccnc1)=C\c1ccco1 | - | 13.9 | 0 | 0 | 0
CN(C)CCCO[C@H]1C([C@H](O)CO)O[C@@H]2OC(C)(C)O[C@@H]21 (some centres undefined) | - | - | - | 0 | -
O=C(NC1CCN(S(=O)(=O)c2cccc(F)c2)CC1)c1ccc(F)cc1 | 10µM | 0 | ? | 0 | 0
SMILES | Pf growth 96h | CHX counter | Pf growth 48h | NS1 function inh | Shiga inhibitor
COc1ccc2nc(C)cc(NCc3ccc(F)cc3)c2c1 | 2.62µM | 0 | ? | 0 | 0
CC(C)c1ccc(NC(=O)CNS(=O)(=O)c2ccc(F)cc2)cc1 | 0 | 0 | ? | 0 | 0
CCN(CC)CC1CCCCN1CC(=O)N1c2ccccc2C(=O)Nc2cccnc21 (centres undefined) | 0 | 0 | 0 | - | 0
Cc1ccc(C(=O)Nc2ccc(S(=O)(=O)N3CCCC3)cc2)s1 | 13.1µM | 14.4 | ? | - | 0
Cn1ccnc1SCc1cn2ccccc2n1 | 0 | 30 | 0 | 0 | 82
CCOc1ccc2nc(SCC(=O)c3cccs3)sc2c1 | - | 41.8 | 0 | 0 | 139.3
O=C(Cc1ccc(F)cc1)Nc1c(C(=O)N2CCN(c3ncccn3)CC2)oc2ccccc12 | 0 | 0 | 0 | 0 | 0
O=C(Nc1ccc2oc(-c3ccccc3F)nc2c1)c1ccccc1F | 0 | 30 | 0 | 0 | 48
CSCCCNC(=S)N1CCN(S(=O)(=O)c2cccc(C(F)(F)F)c2)CC1 | 0 | 0 | 10.4µM | 0 | 0
O=C(/C=C/Nc1cccc(F)c1)c1ccco1 | ? | 34.5 | - | 0 | 76.1
O=C(O)CCn1c(CO)nc2ccccc21 | 0 | 0 | 0 | 0 | 0
CCOc1cc(/C=N/NC(=O)c2cccnc2)ccc1OC(=O)c1ccco1 | 0 | 0 | 0 | - | 0
CCCCN1C(=S)SC(C)(C)C1/[N+]([O-])=C/c1cccnc1 (centres undefined) | 0 | 0 | 0 | 0 | 0
CC(=O)NC1CC2CCCC(C1)N2S(=O)(=O)c1cccc(F)c1 (centres undefined) | 8.3µM | 0 | - | 0 | 0
CCOC(=O)c1sc2nc(C)cc(C)c2c1N | ? | 50.4 | 0 | 0 | 77.8
O=C(CSc1nc2ccc(Nc3nc(N4CCOCC4)nc(N4CCOCC4)n3)cc2s1)Nc1ccccc1F | 10.4µM | 0 | ? | 0 | 0
C/C(=N\N1C(=O)c2ccccc2NC1c1ccco1)c1ccccc1O (centres undefined) | 0 | 32.2 | 0 | 0 | 64.5
COc1ccccc1C(=O)C1CCCN(C(=O)c2cccc(Cn3cccn3)c2)C1 (centres undefined) | ? | 0 | ? | 0 | 0
O=S(=O)(c1ccccc1OC(F)(F)F)N1CCN(c2ccnc3cc(Cl)ccc23)CC1 | 2.3µM | 0 | 9.3µM | 0 | 0
CCCNC(=O)C1CCN(S(=O)(=O)c2ccc3c(c2)OCCO3)CC1 | 0 | - | ? | - | -
Nc1ncnc2c1ncn2CCCCC(=O)O | - | - | - | 0 | -
N#Cc1cccc(S(=O)(=O)N2CCN(c3ccnc4cc(Cl)ccc34)CC2)c1 | 2.3µM | 0 | 13µM | 0 | 0
COc1ccc(CN=C(N)N=C(N)N)cc1Cl | 0 | 0 | ? | - | 0
Cc1ccc2nc(C)cc(N/N=C/c3ccccc3O)c2c1 | 0 | 22.1 | 0 | 0 | 26.9
Cc1occc(=O)c1OC(=O)Nc1ccc(Cl)c(Cl)c1 | ? | 0 | ? | 0 | 0
SMILES | Pf growth 96h | CHX counter | Pf growth 48h | NS1 function inh | Shiga inhibitor
COc1cccc(C(=O)CC(=O)C(=O)Nc2ccc(C)cc2Cl)c1 | 0 | 12 | 0 | 0 | 38
CC1=C(C#N)C2C(/C1=N/O)C2(C)C (centres undefined) | 0 | 0 | - | 0 | 0
C=CCNC(=O)N1CCCC(N2CCN(c3ccccc3OC)CC2)C1 (centres undefined) | 0 | 0 | 0 | 0 | 0
O=C(Cc1cccs1)Nc1ccccc1F | 0 | 18.2 | 0[0.00184 µM] | 0 | 0
COc1ccccc1Nc1nc(NCc2ccco2)c2ccccc2n1 | ? | 24 | ? | 0 | 0
CCCn1c(SCC#N)nc2c(c1=O)C1(CCCC1)Cc1ccccc1-2 | 4.65µM | 0 | 0 | 0 | 0
Cc1cc(C)c2c(N)c(C(=O)Nc3cccc(C)c3C)sc2n1 | 0 | 11.5 | 0 | 0 | 0
c1coc(CNc2ncnc3nc[nH]c23)c1 | 9.3µM | 0 | 0 | 0 | 0
OC1CCCN(Cc2nc(Cc3ccccc3Cl)no2)C1 (centres undefined) | 10.4µM | 17.2 | 0 | 0 | 0
Cc1ccc([N+](=O)[O-])cc1N | 0 | 0 | 0 | - | 0
O=C(NCC(c1ccc(F)cc1)N1CCOCC1)c1ccc(Br)o1 (centres undefined) | ? | 0 | 0 | 0 | 0
CCCn1c(C)cc(C(=O)COc2ncnc3sccc23)c1C | 0[5.75 µM] | 44 | 0 | 0 | 105
Cc1ccc(C(=O)NNC(=O)C2CCN(S(=O)(=O)c3ccc(C)cc3)CC2)cc1 | 0 | 0 | 2.62µM | 0 | 0

Assay outcomes as filed in PubChem BioAssay.
